Measurements published in the supplement of paper PMC6555819.

Experiments:
Test in all cases: PBM binding z-score (relative to random genomic background probes); higher = stronger binding; sequences stand for … in GC…GCGATTGACAGCGTAGAATGAAGG
[1] = tested on: FXR:RXRa (NR concentration 270 nM, RXRa partner concentration 90 nM)
Method in brief: (§1)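 Regression normalization was applied to scanned fluorescence from custom Agilent 4×180K protein-binding microarrays. Before scanning, arrays were incubated 1 h with ligand-free nuclear receptor dimers, and binding was detected with antibodies against each partner (one per run). Binding z-scores use the random background probes as reference.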

[2] = tested on: LXRa homodimer (NR concentration 270 nM)
Method in brief: as §1

[3] = tested on: LXRb homodimer (NR concentration 270 nM)
Method in brief: as §1

[4] = tested on: PPARa:RXRa (NR concentration 270 nM, RXRa partner concentration 90 nM)
Method in brief: as §1

[5] = tested on: PPARg:RXRa (NR concentration 180 nM, RXRa partner concentration 90 nM)
Method in brief: as §1

[6] = tested on: PPARg:RXRa 270nM:90nM, anti-RXR (NR concentration 270 nM, RXRa partner concentration 90 nM)
Method in brief: as §1

[7] = tested on: PPARg:RXRa 30nM:10nM, anti-RXR (NR concentration 30 nM, RXRa partner concentration 10 nM)
Method in brief: as §1

[8] = tested on: PPARg:RXRa 90nM:30nM, anti-RXR (NR concentration 90 nM, RXRa partner concentration 30 nM)
Method in brief: as §1

[9] = tested on: PPARg:RXRa DBDmut IVT, anti-RXR (DBD mutation: RXRa K156A/R161A, NR concentration 270 nM, RXRa partner concentration 90 nM)
Method in brief: as §1

Sequence | PBM binding z-score [1] | PBM binding z-score [2] | PBM binding z-score [3] | PBM binding z-score [4] | PBM binding z-score [5] | PBM binding z-score [6] | PBM binding z-score [7] | PBM binding z-score [8] | PBM binding z-score [9]
TAGCCTAGGTCGTTCAGGGGCCAGTATAGAAAGC | 0.616 | -0.424 | 0.206 | 0.74 | -0.0601 | 0.17 | -0.575 | -0.218 | -0.258
ATATGTAGGTTAGCTGGGGTCCTTCAGACTAGGC | 0.425 | -0.109 | 0.384 | 2.78 | 2.96 | 2.75 | 0.715 | 1.78 | 6.27
CCTACTGGACCAAGGTCATTGATCAGTCAAAGCA | 3.24 | 1.96 | 0.618 |  | 2.11 | 2.77 | 0.593 | 1.95 | 2.03
CCTACGGGGCCACGAAAGGTCATTGATTCAGTGA | 4.71 | 4.26 | 0.262 | 4.69 | 2.82 | 3.88 | 1.18 | 2.46 | 1.57
TATCAAAGTTCAAAGGTAACGTAAGTATCCACAC | 6.87 | 6.56 | 3.08 | 5.56 | 6.12 | 6.03 | 3.65 | 5.24 | 0.181
CCTTACGGGTTACTCCAGGTTATAGCATCGGAGT | 2.01 | 5.38 | -0.167 | 1.45 | 0.504 | 0.711 | -0.136 | 0.413 | 0.986
CGTCCAAAGTCAAAGGTCAGTGAAGAGATGACGG | 3.96 | 1.31 | 0.637 |  | 5.73 | 5.88 | 3.89 | 5.37 | 0.242
AGTCAAAGTTCATCTAGGTAACATAAGATATGCT | 6.39 | 5.61 | 2.08 | 5.11 | 6.9 | 6.54 | 3.85 | 5.76 | 1.1
CACACTAGGTCACAGAGGTCAAAGTCCGTGCGTA | 7.16 | 8.63 | 2.87 |  | 9.53 | 7.9 | 5.64 | 7.43 | 7.79
CAAACTAGGTCACAGTGGTCAAAGTCCGTGCGTA | 4.01 | 0.593 | -0.0137 | 5 | 8.83 | 6.97 | 5.52 | 7.04 | 8.5
TCTAGTTGGTCACGGAGGTCACAAACGACGGGTA | 2.95 | 2.21 | 0.892 |  | 3.15 | 3.83 | 3.19 | 3.12 | 2.44
GCATATAGGTAATACAAGGTCAAAGTCCGATTGT | 3.47 | 9.94 | 1.42 |  | 2.69 | 3.32 | 1.39 | 2.9 | 4.1
AGAATGAGATTACCAAAGATCAGGGAAACGCTTG | -0.562 | -0.342 | -0.574 | -0.285 | 0.538 | -0.216 | -0.00239 | 0.0878 | -0.34
TCTAGTTGGTCACGGAGGTCCCACACGACGGGTA | -0.177 | 0.0478 | -0.115 |  | 0.739 | 1.93 | 3.06 | 2.25 | 1.68
AGAATGGGGTTACCAAAGATCAGGGAAACGCTTG | 3.7 | -0.351 | 0.166 | 5.05 | 4.62 | 4.32 | 1.72 | 3.47 | 4.37
TATACAAGGTCAAAGGCCAGAGTACGAATGTCGA | 7.51 | 6.08 | 4.21 |  | 8.52 | 7.39 | 5.48 | 7.66 | 2.91
CAAACTAGTTCAAGAGGTCAAAGTCCGCTTCCCG | 5.96 | 8.11 | 2.39 | 5.38 | 3.84 | 5.47 | 2.85 | 4.8 | 2.43
CCTTACGGGTCACGTGGTTATAGCACGACGAGCG | 6.41 | -0.108 | -0.474 |  | 6.07 | 5.77 | 2.2 | 4.59 | 3.06
CCTACTGGGCCACTAAAGGTCATTGATTCAGTGA | 3.27 | 8.29 | 1.27 | 4.62 | 4.06 | 4.89 | 2.26 | 4.15 | 5.49
ATCGAAAGGTCGACCAGGTGAGTATACACCGTTT | 4.91 | 0.21 | 0.349 | 4.53 | 3.14 | 3.34 | 1.16 | 2.44 | 0.539
CCTACTGGTCCAAGGTCATTGATCAGTCAAAGCA | 3.53 | 2.3 | 0.894 | 3.59 | 1.77 | 3.04 | 0.847 | 2.12 | 0.394
TCTTGTAGATCGATAGAGGTTAAGAAAGTGCGCT | 0.392 | -0.317 | -0.0814 | 1.48 | -0.159 | 1.66 | 2.48 | 1.93 | 0.891
TACCCTAGGTCATGGGCCAGTATACCACGCGAAC | 5.02 | 6.35 | 2.13 |  | 4.58 | 4.25 | 1.59 | 3.13 | 1.55
TAGCCTAGGTCATGCGGGCCAATATAGTGTCGGC | 4.22 | 0.473 | -0.31 |  | 2.39 | 2.44 | 0.146 | 1.26 | 1.58
CCTACTGGGCCATTCAGAGGGCATTGATCATATG | -0.338 | 0.468 | -0.759 | 0.726 | 0.602 | 0.565 | -0.432 | -0.127 | 4.54
CCTACTGGGCCACGAAAGGCCATTGATTCAGTGA | -0.0775 | -0.396 | -0.835 | 0.948 | 1.34 | 1.21 | -0.199 | 0.589 | 5.23
CCTTACGGGTCACTGACAGGTTATAGCGTTTGGA | 5.14 | 0.362 | 0.00055 |  | 4.5 | 4.32 | 1.5 | 2.78 | 2.91
ATCTCTAGGTTAAGATAGTTCAGTGAATGCAAAT | 0.821 | 2.52 | 0.754 |  | 1.39 | 1.66 | 0.609 | 1.15 | 3.33

Sequence | PBM binding z-score [1] | PBM binding z-score [2] | PBM binding z-score [3] | PBM binding z-score [4] | PBM binding z-score [5] | PBM binding z-score [6] | PBM binding z-score [7] | PBM binding z-score [8] | PBM binding z-score [9]
GGAACGAGGGCATTCGAGTTCATAGCATGGCGAT | 3.41 | 6.2 | -0.617 |  | 1.4 | 1.33 | -0.096 | 0.725 | 2.82
TATTCAGGGTCAAAGGCCAGAGTACGAATGTCGA | 7.57 | 5.36 | 5.04 |  | 8.53 | 7.7 | 6.15 | 7.42 | 2.47
ATATGTAGGTTATCTGGGGTCATTCAGACTAGGC | 6.16 | 8.86 | 2.41 |  | 6.31 | 5.84 | 3.28 | 5.32 | 7.21
ATATGTAGGTTACATCCGGGTCATCCAGGCTATG | 1.91 | 1.67 | 0.838 |  | 6.12 | 5.21 | 2.47 | 4.55 | 7.32
ATATGTAGGATAGCTGGGGTCATTCAGACTAGGC | 3.09 | 1.63 | 1.33 |  | 2.42 | 3.01 | 1.01 | 2.38 | 3.17
TAGCCTAGGTCATTCAGGGGCCAGCATAGAAAGC | 4.87 | 0.45 | 0.706 |  | 2.37 | 2.62 | 0.723 | 1.28 | 2.03
TCTAGTTGGTCACGGAGGACACACACGACGGGTA | 0.602 | 0.465 | 0.417 |  | 1.34 | 1.7 | 2.85 | 2.53 | 2.26
TAGCCTAGGTCATTCAGGGGCAAGTATAGAAAGC | 5.65 | 2.15 | 1.41 |  | 2.47 | 2.67 | 0.449 | 1.87 | 1.93
CAAACTAGGTCACTAAAGGTCAAAGTCGAATGAC | 7.13 | 10.4 | 4.07 |  | 10.1 | 8.33 | 6.31 | 8.16 | 8.1
CCTACTGGGCCATTCAGAGGTCAATGATCATATG | 2.47 | 4.81 | 0.521 |  | 2.59 | 3.02 | 0.908 | 2.2 | 4.08
AGAATGAGGTTACCAAAGGTCAGGGAAACGCTTG | 6.02 | 8.17 | 0.893 |  | 5.51 | 5.63 | 3.27 | 4.99 | 4.16
TCTCGGAGGAAACGAAAGGTCAGAGCTCGACATC | 1.86 | 2.91 | -0.0498 |  | 1.74 | 3.9 | 2.92 | 3.77 | 1.21
TCTTGTAGATCAACAGGAGGTTAATAAAGATCGA | 0.0439 | -0.0218 | -0.135 |  | 0.6 | 1.68 | 2.71 | 2.08 | 1.38
CCTACTGGGCCAAAGGTGATTGATTCCAATGCTC | -0.0621 | -0.216 | -0.106 |  | 8.87 | 7.96 | 7.6 | 8.66 | 5.69
AATACAGGGTCATCTTAGGCCAGAGTACGCACAG | 7.35 | 2.36 | 1.74 |  | 6.19 | 5.79 | 2.46 | 4.59 | 2.7
ATATGTAGGTTAGCTGAGGTCATTCAGACTAGGC | 5.29 | 6.24 | 1.12 |  | 5.21 | 4.91 | 2.35 | 4.11 | 6.93
ACTCGGATGACAAAGGTCAGAGCTACGCCAGTGA | 3.55 | 1.58 | 0.503 |  | 4.68 | 5.37 | 3.76 | 5.58 | 0.169
AATACAGGGTCATCGTAGGTCAGAGTACGCACAG | 7.7 | 5.76 | 1.95 |  | 7.46 | 6.38 | 3.55 | 5.23 | 3.26
TCTCGGAGGACACAAAGGTCAGAGCTTTCCAGAG | 3.05 | 2.17 | -0.2 |  | 3.27 | 4.43 | 3.16 | 4.07 | 1.57
TAGCCTAGTTCATGCGGGCCAGTATAGTGTCGGC | -0.33 | -0.511 | -0.772 |  | -0.0909 | -0.0482 | -0.651 | -0.319 | 0.864
CAAACTAGGTCAAAAGGTCAAAGTCCGCTTCCCG | 7.44 | 6.17 | 2.63 |  | 10.2 | 8.73 | 7.62 | 9.1 | 8.5
CGTCCAAGGTCATATGAGGTCAGTGAAGACAGAT | 7.7 | 6.17 | 2.22 |  | 4.87 | 5.72 | 2.34 | 4.36 | 3.46
CGTCCAAGGTCAGCGGGTCAGTGAAAGCGACGTG | 5.98 | 0.175 | -0.324 |  | 4.41 | 4.84 | 1.19 | 2.81 | 3.12
CCTACTGGGCCGTTCAGAGGTCATTGATCATATG | 2.45 | 5.59 | 0.189 |  | 1.33 | 2.48 | 0.658 | 1.67 | 1.34
CCTTACGGGTCACTCCAGGTTATATCATCGGAGT | 4.99 | 2.49 | 0.56 |  | 3.65 | 3.72 | 0.84 | 2.78 | 2.96
TAGCCTAGGTCATTCAGGGGCCACTATAGAAAGC | 4.76 | 1.27 | 1.1 |  | 2.63 | 2.83 | 0.439 | 2.09 | 2.08
AATACAAGGTCATCGTAGGCCAGAGTACGCACAG | 7.64 | 6.1 | 3.33 |  | 6.55 | 5.94 | 2.73 | 5.04 | 3.93
